For six compounds, composite z-score and z-score results are on record in PubChem BioAssay.

Activity calls are given as the source filed them.

For assay [1], the system named is PRMT1 (protein arginine N-methyltransferase 1). The assay can be described thus: PRMT1 binders on small-molecule microarrays, primary screen, biochemical, small-molecule microarray, 635 nm fluorescence (AID 1088).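 Note: binding of Prmt1 protein to compounds spotted on small-molecule microarray slides.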 Conditions: small-molecule microarray binding, higher = more signal.
Assay [2] can be described thus: yeast growth modulation, basal conditions, primary screen, YJM789 clinical isolate, OD600, 24 h (AID 1089).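 Note: growth of clinical yeast isolate S. cerevisiae YJM 789 seeded 1000 cells per well; test concentration not given here.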 Particulars: S. cerevisiae YJM789 growth, higher = more signal, called active from +8 up or from −8 down.
Assay [3] can be described thus: fission yeast growth modulation, primary screen, strain 972, OD600, 24 h, no modulator (AID 1090).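 Note: basal condition with compound alone and no growth modifier present; test concentration not given here.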 Conditions: S. pombe 972 growth, higher = more signal, called active from +8 up or from −8 down.
Assay [4] can be described thus: S. cerevisiae growth modulation with rapamycin, primary screen, strain BY4716, OD600, 96 h (AID 1091). Note: test concentration not given here. Particulars: higher = more signal, called active from +8 up or from −8 down.
In assay [5] the target is Torsin-1A-interacting protein 2 (Homo sapiens) (UniProt Q8NFQ8). Kind of assay: LULL1 binders on small-molecule microarray, primary screen, cell lysate, human LULL1 lysate, 635/667 nm fluorescence (AID 1092).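 Note: probe is lysate of COS7 cells overexpressing human LULL1; score merges per-feature 667 nm fluorescence with signal-to-noise.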 Conditions: hLULL1 lysate binding, 635 nm fluorescence, higher = more signal.
Torsin-1A-interacting protein 2 (Homo sapiens), sequence (Q8NFQ8 whole entry, looked up): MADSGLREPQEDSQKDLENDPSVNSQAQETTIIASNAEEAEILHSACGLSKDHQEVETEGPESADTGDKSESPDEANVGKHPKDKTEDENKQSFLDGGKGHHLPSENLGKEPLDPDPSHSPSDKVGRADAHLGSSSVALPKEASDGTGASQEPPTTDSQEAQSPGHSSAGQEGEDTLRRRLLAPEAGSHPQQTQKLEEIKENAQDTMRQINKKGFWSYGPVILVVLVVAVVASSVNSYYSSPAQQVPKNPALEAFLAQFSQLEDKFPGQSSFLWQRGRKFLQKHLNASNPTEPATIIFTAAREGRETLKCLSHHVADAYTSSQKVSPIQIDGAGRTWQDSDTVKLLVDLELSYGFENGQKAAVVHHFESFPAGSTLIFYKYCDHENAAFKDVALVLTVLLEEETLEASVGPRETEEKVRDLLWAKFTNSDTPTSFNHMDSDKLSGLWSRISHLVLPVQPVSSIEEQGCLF
The nature of assay [6]: E. coli growth modulation, two-sided OD650, primary screen, E. coli filamentation project, strain DRC41, 24 h (AID 1093).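 Note: MC1000 strain lacking acrAB efflux and sulA so SOS filamentation is blocked; test concentration not given here.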 Conditions: OD650, 24 h, higher = more signal, called active from +8 up or from −8 down.
The nature of assay [7]: small-molecule microarray binders of probe aLefty2, primary screen, biochemical, biotinylated probe, 635/667 nm fluorescence (AID 1094).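 Note: score merges spot fluorescence near 667 nm with spot signal-to-noise ratio.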 Particulars: higher = more signal.
The subject of assay [8] is Noggin (protein binding on small-molecule microarray). The assay can be described thus: Noggin binders on small-molecule microarray, primary screen, biochemical, 635/667 nm fluorescence (AID 1095).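 Note: score merges 667 nm feature fluorescence with signal to noise over triplicate slides.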 Particulars: 635 nm fluorescence, higher = more signal.
Assay [9] addresses Neurogenic locus notch homolog protein 3 (Homo sapiens) (UniProt Q9UM47). The assay can be described thus: NOTCH3 binders on small-molecule microarray, primary screen, biochemical, 635/667 nm fluorescence (AID 1096). Particulars: NOTCH3 binding, 635 nm fluorescence, higher = more signal.
A short description of assay [10]: small-molecule microarray binders of probe aEGFR, primary screen, biochemical, biotinylated probe, 635/667 nm fluorescence (AID 1097).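 Note: probe is a biotinylated anti-EGFR antibody binding compounds printed on slides; score combines fluorescence near 667 nm and signal to noise of each spot.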 Particulars: higher = more signal.
For assay [11], the system named is Plasmodium falciparum Sir2 (PF13_0152, Sir2A). The assay can be described thus: pfSir2 binders on small-molecule microarrays, primary screen, biochemical, small-molecule microarray, 635 nm fluorescence (AID 1098).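 Note: score merges spot fluorescence intensity with its signal-to-noise ratio.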 Particulars: small-molecule microarray binding, fluorescence 635 nm; higher = more signal.
The nature of assay [12]: small-molecule microarray binders of probe aDKK1, primary screen, biochemical, biotinylated probe, 635/667 nm fluorescence (AID 1099).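 Note: score merges 667nm spot fluorescence with signal to noise across triplicate slides; reference of the scale not given here.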 Conditions: higher = more signal.
Assay [13] can be described thus: small-molecule microarray binders of probe aCHRDL2, primary screen, biochemical, biotinylated probe, 635/667 nm fluorescence (AID 1100). Particulars: higher = more signal.
A short description of assay [14]: splicing luciferase reporter signal modulators, primary screen, spliceosome inhibition project, cell-based, HEK293, splice +/- reporter (AID 1101).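 Note: HEK293 cells carrying a splicing-competent luciferase reporter gene; test concentration not given here.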 Particulars: luminescence, 24 h, higher = more signal, called active from +8 up or from −8 down. In general terms: In a reporter assay the amount or activity of a reporter protein is the signal.
Assay [15] deals with Fibroblast growth factor 10 (Homo sapiens) (UniProt O15520). Kind of assay: FGF10 binders on small-molecule microarrays, primary screen, biochemical, small-molecule microarray, 635 nm fluorescence (AID 1102). Particulars: FGF10 binding, fluorescence 635 nm, higher = more signal.
Fibroblast growth factor 10 (Homo sapiens), sequence (O15520 whole entry, looked up): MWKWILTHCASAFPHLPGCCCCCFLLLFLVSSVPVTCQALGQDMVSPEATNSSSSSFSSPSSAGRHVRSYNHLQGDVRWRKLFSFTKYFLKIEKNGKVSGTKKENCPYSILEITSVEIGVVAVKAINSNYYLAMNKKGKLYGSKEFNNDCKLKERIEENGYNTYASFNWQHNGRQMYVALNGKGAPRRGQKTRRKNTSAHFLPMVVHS
Assay [16] deals with glycogen synthase kinase-3 (GSK3A per assay name; protocol says GSK3B). The assay can be described thus: GSK3 binders on small-molecule microarrays, primary screen, biochemical, small-molecule microarray, 635 nm fluorescence, GSK3A (AID 1103). Note: the record names both GSK3A and GSK3B. Particulars: small-molecule microarray binding, fluorescence 635 nm; higher = more signal.
Assay [17] has as its target Epidermal growth factor receptor (Homo sapiens) (UniProt P00533). The assay can be described thus: EGFR binders on small-molecule microarrays, primary screen, biochemical, small-molecule microarray, 635 nm fluorescence (AID 1104).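 Note: score merges 667 nm emission intensity with spot signal to noise over triplicate slides.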 Conditions: EGFR binding, higher = more signal.
Assay [18] has as its target Follistatin-related protein 3 (Homo sapiens) (UniProt O95633). Kind of assay: FSTL3 binders on small-molecule microarrays, primary screen, biochemical, small-molecule microarray, 635 nm fluorescence (AID 1105).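 Note: score merges emission near 667 nm and signal to noise per printed spot across three slides.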 Particulars: FSTL3 binding, higher = more signal.
For assay [19], the target named is Dickkopf-related protein 1 (Homo sapiens) (UniProt O94907). The assay can be described thus: DKK1 binders on small-molecule microarrays, primary screen, biochemical, small-molecule microarray, 635 nm fluorescence scan (AID 1106).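 Note: score merges emission near 667 nm with signal to noise over three replicate slides.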 Particulars: DKK1 binding, higher = more signal.
Dickkopf-related protein 1 (Homo sapiens), sequence (O94907 whole entry, looked up): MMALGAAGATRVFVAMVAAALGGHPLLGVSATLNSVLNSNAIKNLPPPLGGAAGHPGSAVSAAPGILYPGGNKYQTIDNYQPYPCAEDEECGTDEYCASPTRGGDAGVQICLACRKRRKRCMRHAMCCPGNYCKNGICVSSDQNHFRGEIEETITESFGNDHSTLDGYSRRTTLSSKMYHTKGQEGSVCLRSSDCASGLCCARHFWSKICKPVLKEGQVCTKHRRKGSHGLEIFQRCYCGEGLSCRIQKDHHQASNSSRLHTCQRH
In assay [20] the test system is Inhibin beta A chain (activin A). The assay can be described thus: INHBA (activin A) binders on microarrays, primary screen, biochemical, small-molecule microarray, 635 nm fluorescence scan (AID 1107).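 Note: mouse activin A protein probed at 4.33 µg/mL on printed slides; score merges bound-protein fluorescence near 667 nm with spot signal-to-noise.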 Conditions: small-molecule microarray binding, higher = more signal.

Follistatin-related protein 3 (Homo sapiens), sequence (O95633 whole entry, looked up): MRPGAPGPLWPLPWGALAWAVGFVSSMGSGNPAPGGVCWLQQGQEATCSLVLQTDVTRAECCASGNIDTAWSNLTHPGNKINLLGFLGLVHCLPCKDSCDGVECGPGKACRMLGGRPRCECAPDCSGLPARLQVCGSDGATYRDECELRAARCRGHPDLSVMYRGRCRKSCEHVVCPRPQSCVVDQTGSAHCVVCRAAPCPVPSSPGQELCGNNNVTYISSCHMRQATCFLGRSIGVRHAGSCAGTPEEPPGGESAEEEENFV
Epidermal growth factor receptor (Homo sapiens), sequence (P00533 whole entry, looked up): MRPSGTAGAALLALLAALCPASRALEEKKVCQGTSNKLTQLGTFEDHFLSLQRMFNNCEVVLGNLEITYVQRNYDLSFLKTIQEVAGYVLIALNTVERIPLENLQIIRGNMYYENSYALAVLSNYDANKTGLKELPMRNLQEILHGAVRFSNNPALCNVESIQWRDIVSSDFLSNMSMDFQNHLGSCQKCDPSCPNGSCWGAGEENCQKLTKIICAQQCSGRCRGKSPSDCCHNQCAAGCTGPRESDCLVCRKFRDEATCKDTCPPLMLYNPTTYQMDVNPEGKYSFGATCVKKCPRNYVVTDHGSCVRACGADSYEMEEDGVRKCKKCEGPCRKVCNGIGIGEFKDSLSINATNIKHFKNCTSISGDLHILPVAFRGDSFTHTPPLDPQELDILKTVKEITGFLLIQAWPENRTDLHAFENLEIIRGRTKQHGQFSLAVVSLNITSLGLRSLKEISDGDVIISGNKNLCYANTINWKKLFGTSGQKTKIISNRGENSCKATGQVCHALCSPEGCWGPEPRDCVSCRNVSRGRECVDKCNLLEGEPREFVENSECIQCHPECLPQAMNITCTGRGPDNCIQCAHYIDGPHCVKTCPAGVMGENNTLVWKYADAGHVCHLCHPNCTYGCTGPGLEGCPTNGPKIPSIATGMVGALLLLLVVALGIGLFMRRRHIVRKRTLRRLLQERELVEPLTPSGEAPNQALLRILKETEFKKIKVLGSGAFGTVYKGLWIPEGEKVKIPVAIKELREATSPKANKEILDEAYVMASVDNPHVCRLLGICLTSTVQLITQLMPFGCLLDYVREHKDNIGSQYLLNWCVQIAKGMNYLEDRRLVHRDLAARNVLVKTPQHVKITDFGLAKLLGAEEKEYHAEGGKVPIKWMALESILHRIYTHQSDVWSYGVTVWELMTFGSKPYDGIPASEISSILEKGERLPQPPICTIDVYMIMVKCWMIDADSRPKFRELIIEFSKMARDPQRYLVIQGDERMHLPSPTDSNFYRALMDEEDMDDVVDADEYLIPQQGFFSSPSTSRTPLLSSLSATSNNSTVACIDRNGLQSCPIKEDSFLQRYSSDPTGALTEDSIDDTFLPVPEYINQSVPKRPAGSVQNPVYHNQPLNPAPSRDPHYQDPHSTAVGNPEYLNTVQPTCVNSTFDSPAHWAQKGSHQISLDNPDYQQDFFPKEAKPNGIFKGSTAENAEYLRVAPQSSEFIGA
Neurogenic locus notch homolog protein 3 (Homo sapiens), sequence (Q9UM47 whole entry, looked up): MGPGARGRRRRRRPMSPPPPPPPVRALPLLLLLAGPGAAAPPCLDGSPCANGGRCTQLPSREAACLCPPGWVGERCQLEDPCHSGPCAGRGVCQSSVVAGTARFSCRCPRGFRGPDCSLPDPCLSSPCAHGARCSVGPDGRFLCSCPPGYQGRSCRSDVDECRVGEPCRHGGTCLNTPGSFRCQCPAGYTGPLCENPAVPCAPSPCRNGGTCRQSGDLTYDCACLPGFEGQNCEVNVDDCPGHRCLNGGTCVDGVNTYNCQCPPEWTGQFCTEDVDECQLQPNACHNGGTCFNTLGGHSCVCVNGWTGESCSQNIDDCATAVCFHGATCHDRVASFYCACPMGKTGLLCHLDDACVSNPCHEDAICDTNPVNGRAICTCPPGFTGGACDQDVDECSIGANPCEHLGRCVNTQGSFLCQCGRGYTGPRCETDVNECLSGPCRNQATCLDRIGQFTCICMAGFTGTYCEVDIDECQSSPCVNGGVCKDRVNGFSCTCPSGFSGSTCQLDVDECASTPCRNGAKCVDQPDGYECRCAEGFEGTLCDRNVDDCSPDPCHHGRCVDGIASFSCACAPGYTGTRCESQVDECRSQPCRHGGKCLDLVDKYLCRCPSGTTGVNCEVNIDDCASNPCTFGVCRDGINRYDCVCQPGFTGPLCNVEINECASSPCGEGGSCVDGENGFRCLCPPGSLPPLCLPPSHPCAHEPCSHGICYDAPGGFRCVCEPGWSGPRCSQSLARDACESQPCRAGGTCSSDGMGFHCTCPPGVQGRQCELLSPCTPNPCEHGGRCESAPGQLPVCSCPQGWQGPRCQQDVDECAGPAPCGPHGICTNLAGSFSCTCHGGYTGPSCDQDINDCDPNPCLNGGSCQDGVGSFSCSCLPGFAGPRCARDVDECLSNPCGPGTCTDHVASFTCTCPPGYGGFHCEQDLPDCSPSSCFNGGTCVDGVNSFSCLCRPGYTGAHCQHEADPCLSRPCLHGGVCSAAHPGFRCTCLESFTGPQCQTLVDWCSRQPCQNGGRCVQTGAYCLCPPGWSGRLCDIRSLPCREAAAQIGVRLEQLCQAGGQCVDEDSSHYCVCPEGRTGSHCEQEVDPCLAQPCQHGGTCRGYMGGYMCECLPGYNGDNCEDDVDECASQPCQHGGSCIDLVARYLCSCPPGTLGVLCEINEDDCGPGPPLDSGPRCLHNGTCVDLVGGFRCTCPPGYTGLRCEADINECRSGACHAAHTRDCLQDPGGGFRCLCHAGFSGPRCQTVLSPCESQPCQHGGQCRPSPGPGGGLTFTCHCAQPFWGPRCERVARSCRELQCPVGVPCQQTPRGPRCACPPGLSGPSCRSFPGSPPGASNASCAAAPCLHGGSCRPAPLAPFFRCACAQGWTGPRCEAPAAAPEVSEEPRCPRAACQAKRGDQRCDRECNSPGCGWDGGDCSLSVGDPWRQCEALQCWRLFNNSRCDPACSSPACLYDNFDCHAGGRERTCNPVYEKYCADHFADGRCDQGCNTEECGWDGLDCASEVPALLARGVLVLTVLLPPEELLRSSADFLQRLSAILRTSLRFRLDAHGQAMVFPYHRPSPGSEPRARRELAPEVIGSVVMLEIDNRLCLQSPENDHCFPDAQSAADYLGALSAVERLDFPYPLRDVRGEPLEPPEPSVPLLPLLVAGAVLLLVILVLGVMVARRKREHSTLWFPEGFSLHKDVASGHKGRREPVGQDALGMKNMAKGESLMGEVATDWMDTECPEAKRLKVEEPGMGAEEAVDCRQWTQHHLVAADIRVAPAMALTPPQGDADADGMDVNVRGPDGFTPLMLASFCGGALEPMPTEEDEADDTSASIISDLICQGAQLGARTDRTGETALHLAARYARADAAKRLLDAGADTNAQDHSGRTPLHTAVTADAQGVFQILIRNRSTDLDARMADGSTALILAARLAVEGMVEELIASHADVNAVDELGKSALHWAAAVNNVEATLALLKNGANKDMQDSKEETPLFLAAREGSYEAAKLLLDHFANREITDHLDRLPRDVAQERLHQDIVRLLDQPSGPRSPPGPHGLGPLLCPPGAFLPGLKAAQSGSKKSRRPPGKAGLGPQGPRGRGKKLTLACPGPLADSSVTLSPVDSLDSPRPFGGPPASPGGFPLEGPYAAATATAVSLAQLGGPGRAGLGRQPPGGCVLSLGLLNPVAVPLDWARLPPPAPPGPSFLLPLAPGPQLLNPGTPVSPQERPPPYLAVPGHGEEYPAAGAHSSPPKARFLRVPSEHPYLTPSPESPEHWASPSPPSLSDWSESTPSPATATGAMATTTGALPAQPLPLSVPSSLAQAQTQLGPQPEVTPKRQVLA

`C=C(C(=O)CC[C@@H](OC(C)=O)c1ccc(CO)o1)C(C)C`: the composite z-score in assay [1] is 1.2; in assay [5], 0.288; in assay [7], -0.186; in assay [8] it was 1.28; in [9], 0.982; in assay [10] it was -0.15. Also, the composite z-score in assay [11] is -0.78; in assay [12] it was -0.418; in assay [13], -0.298; in [15] it was 0.826; in assay [16], 0.482; in assay [17] it was -0.289. Moreover, the values for the composite z-score in [18], in [19] and in assay [20] were 1.39, 0.536 and 1.41, respectively. Besides, the z-score was -2.4 (inactive) in assay [2]; -0.357 (inactive) in [3]; -0.561 (inactive) in [4]; 0.331 (inactive) in assay [6]; 0.993 (inactive) in assay [14].
In the case of `CCOC(=O)C1=C[C@@H](c2ccccc2)N(S(=O)(=O)c2ccc(C)cc2)[C@H]1c1ccccc1Cl`, the composite z-score in assay [1] came out at 1.5; in assay [5], 2.8; in assay [7], 0.0935; in [8], 0.985; in [9], 1.06; in [10], 0.153. Moreover, the composite z-score in [11] was 1.9; in assay [12], 0.379; in assay [13], -0.229; in [15], 1.29; in assay [16], 1.29; in assay [17], 0.683. Besides, the figures for the composite z-score in assay [18], in assay [19] and in [20] were 1.05, 0.508 and 0.556, respectively. Further, the z-score in assay [2] is 0.849 (inactive); in assay [3], 2.19 (inactive); in assay [4] it was 2.48 (inactive); in assay [6], -0.518 (inactive); in assay [14] it was 0.328 (inactive).
On to `NCCCCCNC(=O)[C@@H]1C[C@@H]2C(=O)NCC(=O)N2[C@@H]1c1cccc(OCCO)c1`, for which the composite z-score was 1.44 in [1]; 1.32 in assay [5]; 0.086 in assay [7]; 1.35 in assay [8]; 0.712 in [9]; -0.0158 in assay [10]. Further, the composite z-score was found to be 1.06 in assay [11]; 0.237 in assay [12]; 0.0759 in assay [13]; 1 in assay [15]; 1.26 in assay [16]; 0.396 in assay [17]. In addition, the composite z-score came to 0.669 in assay [18], 1.05 in assay [19] and 0.732 in [20]. The z-score in assay [2] was -0.0012 (inactive); in assay [3], -0.926 (inactive); in [4], 0.267 (inactive); in assay [6], 2.01 (inactive); in assay [14], -0.852 (inactive).
For `CC(=O)c1ccc(C(O)C2C=CC3C(=O)N(c4ccccc4)C(=O)C3N2Nc2ccc(C#N)cc2)cc1` (stereo not given), the composite z-score is 0.155 in [1]; 3.76 in [5]; -0.103 in assay [7]; -0.442 in assay [8]; 0.352 in assay [9]; 0.0753 in [10]. Besides, the composite z-score in assay [11] is 0.45; in assay [12], 0.204; in assay [13], 0.764; in assay [15], -0.0433; in assay [16], 0.582; in [17], 0.262. Also, the composite z-score is 0.133 in assay [18], -0.594 in assay [19] and 0.443 in assay [20]. The z-score in assay [2] was -0.623 (inactive); in assay [3] it was 1.04 (inactive); in assay [4] it was 2.05 (inactive); in assay [6], -0.963 (inactive); in assay [14], 0.744 (inactive).
As for `COCCOC(=O)N1C(=O)[C@@]2(c3cc(C#Cc4ccc(OC)cc4)ccc31)[C@H](C(=O)Nc1nc3ccccc3s1)[C@H]1C(=O)O[C@H](c3ccccc3)[C@H](c3ccccc3)N1[C@@H]2c1ccc(OCCO)cc1`, the composite z-score in assay [1] was 1.56; in assay [5] it was 1.02; in assay [7] it was -0.0699; in assay [8] it was 1.54; in assay [9] it was 1.13; in [10], 0.0311. Besides, the composite z-score in assay [11] was 0.557; in assay [12] it was -0.135; in [13], -0.571; in [15], 1.37; in assay [16] it was 1.28; in assay [17] it was 0.654. Further, the composite z-score was found to be 1.38 in [18], 0.901 in assay [19] and 0.0865 in assay [20]. Moreover, the z-score was 3.34 (inactive) in assay [2]; 2.1 (inactive) in assay [3]; 4.58 (inactive) in assay [4]; 0.575 (inactive) in assay [6]; -0.653 (inactive) in assay [14].
As for `[N-]=[N+]=NCc1ccccc1C[C@]1(C(N)=O)N=C(c2ccc(OCCCO)cc2)O[C@H]1c1ccccc1`, the composite z-score in assay [1] is 1.31; in assay [5], 3.32; in assay [7], 0.158; in assay [8] it was -0.593; in assay [9], 0.859; in assay [10], -0.02. For the same compound, the composite z-score in assay [11] was 1; in assay [12], 0.774; in assay [13], 0.827; in [15], 0.703; in [16] it was 0.854; in [17], -1.17. Besides, the values for the composite z-score in [18], in assay [19] and in assay [20] were -0.188, -1.14 and -0.0778, respectively. For the same compound, the z-score in [2] is 0.458 (inactive); in assay [3], -1.74 (inactive); in [4], 2.34 (inactive); in assay [6] it was 1.22 (inactive); in assay [14], -0.0612 (inactive).
